# Compound activity as filed in PubChem.
# Smad3 FoxH1 inh – Smad3/FoxH1 peptide binding inhibitors, primary screen, biochemical, TR-FRET. Mothers against decapentaplegic homolog 3 (Homo sapiens), P84022. TR-FRET Smad3/Dy647-FoxH1 peptide binding, europium anti-His. inhibition, % at 25 µM. hit rate 0.29% among 88,000. AID 630, 2007;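 active = compounds that reduce the energy-transfer binding signal between the protein and its labelled peptide by more than half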;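 note: 0% = Smad3 plus labelled peptide maximal FRET and 100% = peptide-only background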
# ERb coact inh – inhibitors of ERβ-SRC1 coactivator interaction, primary screen, biochemical, TR-FRET, ERβ LBD, SRC-1 peptide; inhibition, % at 25.6 µM; AID 633, 2007; TR-FRET ER-beta LBD / SRC1-Cy5 peptide binding; receptor agonist-loaded with 1 µM estradiol; Estrogen receptor beta (Homo sapiens), Q92731; hit rate 1.3% among 86,000;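 active = compounds whose percent inhibition of the receptor-coactivator binding signal exceeds about 50% in the single-dose screen, limit read from the data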;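 note: 0% = receptor plus peptide wells without compound and 100% = peptide-only wells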
# FAK inh – FAK kinase inhibitors, primary screen, biochemical; Focal adhesion kinase 1 (Homo sapiens), Q05397; biochemical FAK kinase activity assay; inhibition, %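 (tested at 7 µM)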; hit rate 0.84% among 97,000; AID 727, 2007; in the data active = inhibition above about 19%;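 note: 0% = DMSO and 100% = reference compound high control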
# Target sequence (Q05397 whole entry, looked up): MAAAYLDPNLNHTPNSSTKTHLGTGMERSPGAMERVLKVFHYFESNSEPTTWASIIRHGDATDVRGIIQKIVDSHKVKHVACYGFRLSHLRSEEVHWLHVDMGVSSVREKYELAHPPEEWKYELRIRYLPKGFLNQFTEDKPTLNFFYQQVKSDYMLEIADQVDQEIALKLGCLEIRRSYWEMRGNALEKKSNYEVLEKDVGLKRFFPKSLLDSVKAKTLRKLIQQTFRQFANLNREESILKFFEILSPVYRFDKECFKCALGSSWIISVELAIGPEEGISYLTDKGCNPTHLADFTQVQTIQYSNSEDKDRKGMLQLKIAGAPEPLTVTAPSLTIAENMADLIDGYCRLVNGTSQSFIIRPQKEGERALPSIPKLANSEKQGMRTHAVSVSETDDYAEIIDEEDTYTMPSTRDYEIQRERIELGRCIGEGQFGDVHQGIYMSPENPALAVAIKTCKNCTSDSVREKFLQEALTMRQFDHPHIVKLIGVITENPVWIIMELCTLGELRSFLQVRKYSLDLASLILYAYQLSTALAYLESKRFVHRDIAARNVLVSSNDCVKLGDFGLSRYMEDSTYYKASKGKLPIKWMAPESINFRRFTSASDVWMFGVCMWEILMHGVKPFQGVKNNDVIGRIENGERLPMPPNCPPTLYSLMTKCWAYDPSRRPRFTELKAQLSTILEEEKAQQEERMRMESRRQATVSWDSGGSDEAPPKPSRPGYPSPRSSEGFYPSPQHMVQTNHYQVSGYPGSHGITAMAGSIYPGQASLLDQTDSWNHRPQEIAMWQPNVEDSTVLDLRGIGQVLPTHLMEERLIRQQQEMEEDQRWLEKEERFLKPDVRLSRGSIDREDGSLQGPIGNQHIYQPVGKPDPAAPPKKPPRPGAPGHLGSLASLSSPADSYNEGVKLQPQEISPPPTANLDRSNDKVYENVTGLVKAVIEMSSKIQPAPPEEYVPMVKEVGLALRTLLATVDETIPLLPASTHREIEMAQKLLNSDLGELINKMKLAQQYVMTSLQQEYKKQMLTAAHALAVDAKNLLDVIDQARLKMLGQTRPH
# ERa SRC1 pot – enhancers of ERα–SRC-1 coactivator binding, primary screen, biochemical, TR-FRET, ERα LBD, low estradiol. AID 639, 2007. coactivator binding (% of control), % at 25.6 µM. TR-FRET ERalpha-LBD/SRC-Cy5 coactivator binding, 2 h; 100 = basal binding, no effect. hit rate 1.3% among 86,000; in the data active = activity above about 200%;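 note: binding measured in presence of low estradiol as agonist stimulus; 0% = peptide alone without receptor and 100% = receptor with peptide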
# ERa SRC1 inh – ERα–SRC-1 coactivator interaction inhibitors, primary screen, biochemical, TR-FRET, ERα LBD, estradiol-bound. Estrogen receptor (Homo sapiens), P03372. TR-FRET ER-alpha LBD / SRC-1 peptide. inhibition, % at 25.6 µM. hit rate 1.7% among 86,000. AID 629, 2007; in the data active = inhibition above about 50%;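 note: 0% = receptor plus peptide control and 100% = peptide only without receptor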
# An asterisk follows results filed as active; nt = no result given; [ ] = remark or other dose. Hits are enriched below; roughly 3.3% of the tested compounds scored in any of these assays.
SMILES,Smad3 FoxH1 inh,ERb coact inh,FAK inh,ERa SRC1 pot,ERa SRC1 inh
O=C(NCc1ccco1)c1cc2cc3ccc(Cl)cc3nc2o1,11,56*,15,182,67*
Cc1ccc(-n2[nH]c(C)c(/C=N/n3c(C)nc4ccccc4c3=O)c2=O)cc1,-2,85*,-2,111,-1
CCOC(=O)c1sc(=NC(=O)c2ccc(S(=O)(=O)N3CCOCC3)cc2)n(C)c1C,-1,7,nt,166,8
Oc1ccccc1-c1nc(N2CCN(Cc3ccccc3)CC2)c2ccccc2n1,-2,-3,0,237*[fluorescence artefact?],-12
Cc1nc(CN2CCCCC2)c(O)c(=O)[nH]1,-1,nt,nt,nt,nt
Cc1cccc(NC(=O)Cn2nnc(-c3ccc(CN4CCCC4)cc3)n2)c1C,4,17,2,204*[fluorescence artefact?],11
CC(NC(=O)CSc1nnc(-c2cc3cc(Cl)ccc3o2)n1C)c1ccccc1 (stereo not given),-1,2,-2,99,8
Cc1nc(Nc2nc(-c3ccccc3)cc(=O)[nH]2)nc2ccccc12,21,-2,4,239*,20
NC1=NC(c2ccc(Cl)cc2)n2c(nc3ccccc32)N1 (stereo not given),-2,-4,0,43,26
COCCCn1c2nc3ccccc3nc2c2c(=O)n(Cc3ccccc3Cl)cnc21,9,12,nt,257*,9
COCCCn1cnc2c(c1=O)c1nc3ccccc3nc1n2-c1ccccc1,8,-30,2,106,-24
O=C(Cn1cnc2c(cnn2-c2ccc(F)cc2)c1=O)NCC1CCCO1 (stereo not given),-6,-5,1,200*,1
C=CCn1c(COc2cccc(C)c2)nnc1SCC(=O)NC(=O)NCc1ccco1,-6,41,13,77,61*
Cc1ccc(C)c(C(=O)NCc2ccncc2)c1,8,47,-2,52,28
Cc1cc(NC(=O)CSc2nnc(-c3c[nH]c4ccccc34)n2-c2ccc(Cl)cc2)no1,nt,nt,0,nt,nt
CC(=O)c1c(C)oc2ccc(NS(=O)(=O)c3ccc(O)c(C(=O)O)c3)cc12,-4,31,-6,62,14
COc1ccc(OC)c(NC(=O)CN2C(=O)c3ccccc3S2(=O)=O)c1,12,-15,nt,121,-2
OCCN(CO)CO,-7,nt,nt,nt,nt
COCC(=O)Nc1nnc(Cc2ccc(OC)cc2)s1,-6,55*,0,108,27
Cc1cc(C)n(-c2ncnc3sc4c(c23)CCCC4)n1,13,5,-2,103,-3
CCOCC(=O)Nc1cccc(C(=O)OCC)c1,4,-4,3,116,60*
CCc1ccccc1N1CSC2=C(C#N)C(c3cc(OC)c(OC)cc3OC)CC(=O)N2C1 (stereo not given),16,0,16,225*[fluorescence artefact?],-6
Cc1ccc(-c2cc3nc(-c4ccccc4)cc(N4CCC5(CC4)OCCO5)n3n2)cc1,14,9,-1,284*[fluorescence artefact?],-12
CO[C@@H]1/C=C\O[C@@]2(C)Oc3c(C)c(O)c4c(c3C2=O)C(=N[C@H]2CC[C@H](O)O[C@@H]2C)C=C(NC(=O)/C(C)=C\C(=O)[C@@H]2C[C@H]2[C@@H](O)[C@H](C)[C@@H](O)[C@H](C)[C@H](OC(C)=O)[C@@H]1C)C4=O,9,nt,nt,nt,nt
COC(=O)C1=C(O)/C(=C\c2ccc(O)c(OC)c2)N=C1C,12,44,-2,98,-8
SMILES,Smad3 FoxH1 inh,ERb coact inh,FAK inh,ERa SRC1 pot,ERa SRC1 inh
O=S(=O)(c1ccc(N2CCN(S(=O)(=O)c3ccc4c(c3)OCCO4)CC2)nc1)N1CCCC1,0,44,2,275*[fluorescence artefact?],35
COc1ccc2[nH]c3c(c2c1)CCn1c-3nc2ccccc2c1=O,7,40,nt,35,80*
OCCSCc1cc(Cl)cc(Cl)c1O,0,nt,nt,nt,nt
CN(C)CCN(Cc1ccccc1)c1nccc(N(C)C)c1C#N,10,-4,0,96,10
O=C(O)c1cc(S(=O)(=O)Nc2ccc3oc(=O)sc3c2)ccc1O,-8,55*[fluorescence artefact?],1,60,43
COc1cc(NC(=O)CSc2nc3ccccc3c(=O)n2C)ccc1NC(=O)c1ccco1,9,50,2,129,63*
COc1ccccc1Cn1c(=O)c2ccccc2n2c(SCc3csc(C)n3)nnc12,-3,1,nt,125,1
c1ccc(-c2nnc(SCCC3OCCCO3)o2)cc1,nt,nt,1,nt,nt
COc1ccc(OCC(=O)N/N=C/c2ccc(O[C@@H]3O[C@H](CO)[C@@H](O)[C@H](O)[C@H]3O)cc2)cc1,nt,nt,2,nt,nt
O=C(Nc1ccc(F)cc1F)c1noc2c1CCC2,-14,91*[fluorescence artefact?],nt,38,86*[fluorescence artefact?]
CCCCCCNC(=O)c1cc(-c2ccco2)nc2ccccc12,6,75*,20*,70,85*[fluorescence artefact?]
Cc1sc2ncnc(SCC(=O)NC(=O)NCc3ccco3)c2c1C,-5,81*[fluorescence artefact?],10,85,73*
CC(C)(N)CO[C@@H]1C[C@@H]2CC[C@@]1(C)C2(C)C,3,nt,nt,nt,nt
Cc1c(C(=O)OCCOC(C)C)[nH]c2c1C(=O)CC(c1ccco1)C2 (stereo not given),10,29,nt,123,33
CC(C)CC(OC(=O)c1cccs1)C(=O)NCc1ccco1 (stereo not given),-5,58*,3,168,21
O=C(NCNC(=O)c1ccccc1)c1ccccc1,3,-5,2,126,-4
COc1ccc(N2Cc3cccc(C(=O)O)c3C2=O)cc1,8,65*,9,36,64*
O=C(O)c1ccccc1NCn1c(=S)sc2ccccc21,23,nt,nt,nt,nt
CN1CCN(CCCN)CC1,-5,nt,nt,nt,nt
O=C(CSc1nnc(-c2cccs2)n1-c1ccccc1)Nc1ccccc1,-218,11,-150,969*[fluorescence artefact?],-31
Clc1ccccc1C(Nc1cnccn1)Nc1cnccn1,35,nt,nt,nt,nt
Cc1cc(O)c(-c2cc(O)c(C)cc2O)cc1O,83*,nt,nt,nt,nt
CN(C)c1ccc(/C=C/C(O)=C2/C(=O)N(C)C3(C)CC2c2ccccc2O3)cc1 (stereo not given),7,60*[fluorescence artefact?],0,27,74*[fluorescence artefact?]
Cn1c2ccccc2c(=O)c2c(=O)n(C3CCCCC3)c(-c3cccs3)nc21,16,4,6,436*[fluorescence artefact?],30
Cc1ccc(S(=O)(=O)c2c(N)n(Cc3ccco3)c3nc4ccccc4nc23)cc1C,1,3,-1,220*,1
CSc1nc(N)nc(SCC(=O)C23CC4CC(CC(C4)C2)C3)c1C#N,nt,nt,-4,nt,nt
NS(=O)(=O)c1ccc(NCc2cnc3ccccc3n2)cc1,9,nt,nt,nt,nt
